Source: PubChem BioAssay (National Center for Advancing Translational Sciences (NCATS))
Shown are actives, neighbours in structure and some others; about 3.7% of the full set was active somewhere.
HepG2 tox = qHTS for Inhibitors of TGF-b: Cytotox Counterscreen; Potency, µM (titrated, usually from 46.1 µM), for inactives: top-dose activity change, negative = cytotoxicity, hits mostly cytotoxic; HepG2 CAGA-GFP viability, ATP luminescence, 18 h; hit rate 0.76% among 410,000
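HepG2 CAGA-GFP cells (1000/well, DMEM with 1% FBS) received compound, then TGF-beta at 500 pg/mL final, and were incubated 18 hours at 37 degrees C. Viability was read by CellTiter-Glo luminescence. Media-only wells were set as complete cell-killing and DMSO as no toxicity.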
S2 tox = Viability Counterscreen for Primary qHTS for Inhibitors of ATXN expression; Potency, µM (doses to about 56.7 µM), hits mostly cytotoxic; hit rate 0.49% among 400,000; S2 cells (HEK-293 line with an ATXN2-luciferase reporter) viability, CellTiter-Fluor protease fluorescence, 24 h; also: nearly all actives have a fitted effect of over 40% in size
GLP1R ag = qHTS of GLP-1 Receptor Agonists; Glucagon-like peptide 1 receptor (Homo sapiens), P43220; HEK293 GLP-1R CRE-luciferase, luminescence, 4-6 h; cells express a hypersensitive GLP-1R form; Potency, µM (doses to about 45.6 µM), inactives show at the top dose activation, actives largely listed as activators; hit rate 0.007% among 380,000; AID 624172, 2012; also: % of control where 0% means no effect
Target sequence (P43220 whole entry, looked up): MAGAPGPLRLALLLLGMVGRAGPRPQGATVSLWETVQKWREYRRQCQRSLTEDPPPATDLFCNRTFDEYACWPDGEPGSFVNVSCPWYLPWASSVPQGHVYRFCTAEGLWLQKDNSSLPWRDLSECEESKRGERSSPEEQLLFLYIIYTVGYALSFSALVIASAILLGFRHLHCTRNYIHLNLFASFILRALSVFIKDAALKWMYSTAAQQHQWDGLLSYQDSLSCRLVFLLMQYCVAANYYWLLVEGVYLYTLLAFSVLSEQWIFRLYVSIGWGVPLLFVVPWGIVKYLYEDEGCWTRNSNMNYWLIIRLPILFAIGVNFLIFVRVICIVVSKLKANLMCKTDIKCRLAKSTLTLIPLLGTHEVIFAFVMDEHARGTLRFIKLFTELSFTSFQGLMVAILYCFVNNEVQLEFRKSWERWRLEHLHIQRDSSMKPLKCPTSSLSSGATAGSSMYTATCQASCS
TGFb inhibitor = qHTS for Inhibitors of TGF-b; HepG2 CAGA-GFP TGF-b/SMAD3 reporter, GFP fluorescence, 18 h; TGF-beta stimulated, 500 pg/mL final; Potency, µM (top dose mostly 46.1 µM), inactives show top-dose activity, negative = inhibition, hits mostly inhibitors; hit rate 1.2% among 410,000; also: % is scaled to controls: 0 for no effect and ±100 for the full control effect; nearly all actives have a fitted effect of over 65% in size
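Inhibition was scored as loss of TGF-beta-induced (500 pg/mL final, 18 hours, 37 degrees C) GFP in HEPG2 cells carrying a CAGA-GFP reporter, in DMEM with 1% FBS. Well GFP was summed per cell; Activity was normalised to unstimulated and stimulated DMSO wells, then concentration-response fitting.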
GLP-1R inv ag = qHTS of GLP-1 Receptor Inverse Agonists (Inhibition Mode). Glucagon-like peptide 1 receptor (Homo sapiens), P43220. HEK293 GLP-1R CRE-luciferase, luminescence, 24 h; GLP-1R form is constitutively active. Potency, µM (titrated, usually from 38.3 µM), for the others: top-dose activity change, negative = inhibition, most hits filed as inhibitors. hit rate 1.6% among 410,000. AID 624417, 2012; also: % is scaled to controls: 0 for no effect and ±100 for the full control effect; nearly all actives have a fitted effect of over 55% in size
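Luminescence readout: a drop in cAMP-driven luciferase signal flags inverse agonism at a constitutively active GLP-1R stably expressed in HEK293. Compound exposure lasted 24 hr at 37 deg C, 5% CO2.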
ATXN2 expr inh = Primary qHTS for Inhibitors of ATXN expression. HEK-293 ATXN2-luciferase reporter, luminescence, 24 h. Potency, µM (top dose mostly 57 µM), for inactives: top-dose activity change, negative = inhibition, most hits filed as inhibitors. hit rate 0.72% among 360,000; also: % is scaled to controls: 0 for no effect and ±100 for the full control effect; nearly all actives have a fitted effect of over 55% in size
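ATXN2-luciferase reporter cells (luciferase flanked by upstream and downstream ATXN2 gene portions) were treated 24 h at 37 °C with compounds at up to 57 uM. SteadyGlo luminescence gave expression; GF-AFC fluorescence gave viability.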
An asterisk follows results filed as active; i = inactive; ? = inconclusive; . = not tested or not shown; ! = not active in a repeat. Calls follow the shape of the dose curve; as a rule, active = well fitted curve in the direction sought with a large enough effect; inconclusive = small, poorly fitted or top-dose-only effect, or another doubt; inactive = no such curve, though single readings can be large; an effect the other way counts as inactive or inconclusive. Potency is read from the fitted curve at half-maximal effect.

SMILES | HepG2 tox | S2 tox | GLP1R ag | TGFb inhibitor | GLP-1R inv ag | ATXN2 expr inh
CCC(O)CNC(=O)c1cnn(-c2nccc(-c3cc(C)sc3C)n2)c1C1CC1 (stereo not given) | . | i | . | . | . | .
Cc1n[nH]c(C)c1Cc1sc2c(c1C(=O)N1C[C@H](O)CO1)c(=O)n(C)c(=O)n2CC(C)C | . | . | . | . | . | -10%
CCOCCCN1C(=O)c2[nH]nc(-c3ccccc3O)c2C1c1ccc(CC)cc1 (stereo not given) | 18µM* | ? | . | ? | ? | 0%
CCOC(=O)c1cccc(NC(=O)c2ccc3nc(Cc4ccccc4)oc3c2)c1 | -34% | 0.79µM* | . | -35% | ? | ?
CCOc1ccc(OCC)c(NS(=O)(=O)c2c(C)[nH]c(=O)[nH]c2=O)c1 | -16% | . | . | 0% | 5% | .
CCn1c(=O)c2cc(C(=O)NCc3cc(OC)ccc3OC)sc2c2ccccc21 | -28% | i | -1% | 2.5µM* | -1% | -8%
O=C(Nc1nc2n(n1)C(c1ccccc1)C=C(c1ccccc1)N2)c1ccccc1 (stereo not given) | -11% | . | . | 31% | -10% | -22%
CCOc1ccc(-c2cn3c(n2)sc2cc(C(=O)NCCCN(CC)CC)ccc23)cc1 | 10µM* | 13µM* | . | ? | 10µM* | 8.9µM*
Cc1cc(Br)ccc1NC(=O)COC(=O)c1ccccc1OCC(=O)N(C)C | 1% | . | . | -8% | . | .
Cc1nn(CC(=O)N/N=C/c2cccs2)c(C)c1[N+](=O)[O-] | 4% | i | 3% | 3% | 3% | -3%
COC(=O)CS(=O)(=O)c1nc2ccccc2nc1N1CCCCC1 | -87% | ? | 1% | ? | -28% | ?
COc1ccccc1-c1ccc2c(c1)C(C)(Cc1ccccc1C#N)C(=O)N2 (stereo not given) | 1% | i | 8% | ? | -18% | ?
CCC1(C2CCN(Cc3cccc(Cl)c3)CC2)NC(=O)N(CC2COc3ccccc3O2)C1=O (stereo not given) | . | i | . | . | . | .
CCOc1ccc(C2=C(C(C)=O)Sc3nnc(C)n3N2C(C)=O)cc1 | -58% | . | . | 7.9µM* | 18% | .
CCc1cccc(C)c1NC(=S)NCCc1c(C)[nH]c2ccc(C)cc12 | 11µM* | i | -5% | 13µM* | ? | ?
CCC(C(=O)OCCN1CCOC(c2ccccc2)C1C)c1ccccc1 (stereo not given) | . | i | . | . | . | -9%
CCOc1ccccc1N(C)C(=O)c1cc2c(=O)n(CC)c3ccccc3c2s1 | 11µM* | . | 0% | ? | ? | .
Cc1ccc2occ(CC(=O)N(Cc3ccc(Cl)cc3)Cc3ccco3)c2c1 | -21% | i | . | 16µM* | ? | -23%
CCC1C(=O)NCCN1Cc1ccc2c(c1)CN(Cc1ccc(OC)cc1OC)CCO2 (stereo not given) | . | i | . | . | . | .
CCc1nc(CN2CCCC(C(=O)c3ccc4c5c(cccc35)CC4)C2)c(C)[nH]1 (stereo not given) | -43% | i | 10% | ? | ? | -33%
CCCCCCN1C[C@H](n2cc(C3CC3)nn2)[C@@H](O)C[C@@H]1c1ccc(OC)cc1 | -99% | 25µM* | 11% | ? | ? | ?
COc1ccccc1-c1oc2ccccc2c1C#CC1(N)CCCCC1 | -101% | 25µM* | 25% | ? | ? | ?
COc1ccc(C2CC(c3ccccc3)Oc3cc4c(cc32)OCO4)cc1 (stereo not given) | -24% | . | . | -26% | . | .
CC(=O)c1cccc(NC(=O)c2cccc(N3C(=O)c4ccccc4C3=O)c2)c1 | 2.8µM* | i | 1% | 1% | 9% | -4%
CCn1cnc2cc(NCc3ccc(N(C)C)cc3)ccc21 | 7.1µM*! | ? | 11% | 10µM* | -17% | ?
SMILES | HepG2 tox | S2 tox | GLP1R ag | TGFb inhibitor | GLP-1R inv ag | ATXN2 expr inh
Cn1c(=O)c(F)c(Nc2ccc(I)cc2F)c2c(=O)n(C[C@@H](O)CO)cnc21 | . | . | . | . | . | -11%
CCC(Sc1nc2cc3c(cc2c(=O)n1CCCCCC(=O)NCc1ccc2c(c1)OCO2)OCO3)C(=O)NCCCOC (stereo not given) | 6% | . | . | 30% | 1% | .
Cc1cccc(NC(=S)Nc2ccccn2)c1 | -7% | i | 25% | ? | 11µM* | 14%
O=C(C1CC1)N1CCc2cc(Br)cc(S(=O)(=O)Nc3ccc(C(F)(F)F)cc3)c21 | -31% | ? | -12% | ? | ? | ?
CCOc1ccccc1CN1CCN(Cc2ccc(C)o2)CC1CCO (stereo not given) | -8% | i | 9% | 0% | -11% | .
CCN(CC)CC#CCOC(c1ccccc1)c1ccccc1 | -9% | ? | 11% | ? | 5.6µM* | ?
CCCCCCn1c(SCC#N)nc2ccccc2c1=O | 15% | . | . | 12% | . | .
O=C(Nc1ccc(F)cc1)[C@H](CSCc1ccccc1)N1Cc2ccccc2C1=O | -9% | i | -2% | -10% | -8% | -7%
O=C(Nc1ccc([N+](=O)[O-])cc1Cl)c1cc(Cl)cc(Cl)c1O | -50% | . | . | ? | . | .
O=C(NOCC1CC1)c1ccc(F)c(F)c1Nc1ccc(I)cc1Cl | . | ? | . | . | . | 31µM*
CCN(CC)CCOc1ccc(-c2nc3cc(Cl)ccc3s2)cc1 | . | . | -3% | . | . | .
CC(NC(=O)CCC(=O)NC(C)C1COc2ccccc2O1)C1COc2ccccc2O1 (stereo not given) | -7% | i | 6% | -66% | 8.9µM* | -12%
Cc1ccc(OCC(=O)Nc2ccc3c(c2)nc(CCN2CCCC2)n3C)cc1 | 0% | i | 12% | -1% | -23% | .
CCOc1ccccc1C(=O)N(Cc1cccs1)c1ccc(Cl)cc1 | -97% | ? | . | 18µM* | 13µM* | 0%
COCC(=O)Nc1cc(C(=O)N2CCc3sccc3C2)c2c(c1)nc(-c1ccncc1)n2C | . | i | . | . | . | .
Cc1cc(C)c2c(=O)n(CC(=O)NCCCN3CCN(c4ccccc4F)CC3)sc2n1 | -37% | 19µM* | -5% | ? | ? | ?
COc1ccc(C(=O)n2nc(-c3ccco3)nc2NCc2cccs2)cc1 | -54% | i | . | 1% | 11% | 1%
COc1ccc(NC(=S)NC(NC(=O)c2ccc(Cl)cc2Cl)C(Cl)(Cl)Cl)c([N+](=O)[O-])c1 (stereo not given) | -43% | ? | -1% | 11µM* | 10µM* | ?
CCOC1OC(=O)C[C@H]1NC(=O)[C@@H]1CCCN1C(=O)[C@@H](NC(=O)c1ccc(N)c(Cl)c1)C(C)(C)C (stereo not given in full) | . | . | . | . | . | 51%
